This passage reports Potency and max activation results from PubChem BioAssay (Tox21).

A number with no mark means an inactive call. Inconclusive results are not listed. Activity calls are given as the source filed them. Unless noted, calls follow the shape of the dose curve; as a rule, active = well fitted curve in the direction sought with a large enough effect in the repeat runs; inconclusive = weak or mixed curves; inactive = no such curve, though single readings can be large; an effect the other way counts as inactive or inconclusive.

The nature of assay [1]: Caspase-3/7 induction in HepG2 cells by small molecules, qHTS assay (AID 1346978). Also: nearly all actives have a fitted effect of over 15% in size. Summed up:
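Wild-type HepG2 cells, 2,000/well, settled 5 hr at 37 C and 5% CO2, then compound-treated for 17 hr; caspase-3/7 activity read by luminescent Caspase-Glo 3/7 after 30 min at room temperature.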
For orientation: qHTS replaces the single test concentration by a dilution series.

Assay [2] is described as follows: Caspase-3/7 induction in CHO-K1 cells by small molecules, qHTS cell viability counter screen (AID 1346979). Also: nearly all actives have a fitted effect of over 35% in size. Summed up:
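Viability readout by fluorescence (CellTiter-Fluor) on wild-type CHO-K1 cells exposed for 16hr at 37C and 5% CO2 to compounds delivered in DMSO; reagent incubated 1hr before reading.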

Assay [3] can be described thus: Caspase-3/7 induction in CHO-K1 cells by small molecules, qHTS assay (AID 1346980). Also: nearly all actives have a fitted effect of over 15% in size. Summed up: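 Wild-type CHO-K1 cells exposed to compounds for 17hr at 37 C, 5% CO2. Caspase-3/7 activity then measured by Caspase-Glo 3/7 luminescence after 30min at room temperature.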
The nature of assay [4]: Caspase-3/7 induction in HepG2 cells by small molecules, qHTS cell viability counter screen (AID 1346981). Also: series mostly up to about 92 µM; nearly all actives have a fitted effect of over 30% in size. Summed up:
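Cell viability is measured as a cytotoxicity counter screen alongside the Caspase-Glo 3/7 readout in identical wells. Wild-type HepG2 cells are treated with test compounds for 16 hr at 37 C before CellTiter-Fluor addition and a 1-hr incubation.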

The target in assay [5] is Nuclear receptor subfamily 1 group I member 2 (Homo sapiens) (UniProt O75469). In words: Human pregnane X receptor (PXR) small molecule agonists, qHTS assay (AID 1346982). Also: nearly all actives have a fitted effect of over 35% in size. Also: potency is read from the fitted curve at half-maximal effect. Summed up:
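Cells: HepG2 stably carrying PXR-Luc. Medium held 5% charcoal-stripped FBS. Compounds in DMSO added after 5 hr plating, incubated 24 hr, then luminescence quantified with ONE-Glo.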

For assay [6], the target named is Acetylcholinesterase (Homo sapiens) (UniProt P22303). Description: Acetylcholinesterase (AChE) small molecule antagonists: colormetric cell-based qHTS assay (AID 1347395; calls by dose curve; also: nearly all actives have a fitted effect of over 30% in size). Summed up: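 Homogeneous whole-cell format. SH-SY5Y cells seeded overnight, dosed with compound (30 min, 37 C, 5% CO2), then given DTNB/acetylthiocholine cocktail for 90 min at 37 C; colorimetric signal.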

Assay [7] has the same target. In words: Acetylcholinesterase (AChE) small molecule antagonists: enzyme-based qHTS assay (AID 1347397; calls by dose curve; also: nearly all actives have a fitted effect of over 55% in size). The settings on record: Potency: AChE enzyme activity inhibition. Summed up:
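Colorimetric DTNB read-out of thiocholine released from acetylthiocholine by recombinant human AChE (50 mU/mL as dispensed). Compounds were preincubated 30 min at RT before substrate/DTNB addition, with a 10 min RT reaction.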

Assay [8] shares this target. In words: Acetylcholinesterase (AChE) small molecule antagonists: fluorescence cell-based qHTS assay (AID 1347398; calls by dose curve; also: nearly all actives have a fitted effect of over 50% in size). The settings on record: Potency: AChE activity. Summed up: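 SH-SY5Y, 2,000 cells/well, attached overnight; cmpd 30 min 37 C; acetylthiocholine/Thiolite Green cocktail 40 min RT; fluorescence Ex/Em 490/520 nm.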
The target is the same in assay [9]. In words: Acetylcholinesterase (AChE) small molecule antagonists: enzyme-based qHTS assay with human liver microsomes (AID 1347399; calls by dose curve; also: nearly all actives have a fitted effect of over 60% in size). Conditions: Potency: qHTS inhibition. Summed up: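 Recombinant human AChE (50 mU/mL in the enzyme mix) and human liver microsomes (0.25 mg/mL final) were preincubated with compound and NADPH (0.25 mg/mL final) for 30 min at 37 C. Acetylthiocholine/DTNB was then added; thiocholine was read colorimetrically after 10 min at room temperature.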

The target in assay [10] is Cytochrome P450 2D6 (Homo sapiens) (UniProt P10635). In words: Cytochrome P450 Family 2 Subfamily D Member 6 (CYP2D6) small molecule antagonists: luciferase reporter qHTS assay (AID 1671196). Also: nearly all actives have a fitted effect of over 50% in size. Also: potency is read from the fitted curve at half-maximal effect. Summed up: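 Enzyme and proluciferin substrate were first combined with test chemical for 10 min at room temperature. Adding NADPH regeneration solution started a 1 h reaction, stopped with luciferin detection reagent and read by luminescence 20 min later.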
Background: Reporter assays use an easily measured gene product as a stand-in for the process of interest.

Assay [11] deals with Cytochrome P450 2C19 (Homo sapiens) (UniProt P33261). Description: Cytochrome P450 Family 2 Subfamily C Member 19 (CYP2C19) small molecule antagonists: luciferase reporter qHTS assay (AID 1671197). Also: nearly all actives have a fitted effect of over 65% in size. Also: potency is read from the fitted curve at half-maximal effect. Summed up:
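P450-Glo CYP2C19 screening system; proluciferin substrate; DMSO compound stocks; 10 min RT preincubation; NADPH regeneration, 1 h at 37C; luciferin detection reagent, 20 min RT; luminescence as RLU.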

The target of assay [12] is Cytochrome P450 2C9 (Homo sapiens) (UniProt P11712). Description: Cytochrome P450 Family 2 Subfamily C Member 9 (CYP2C9) small molecule antagonists: luciferase reporter qHTS assay (AID 1671198). Also: nearly all actives have a fitted effect of over 50% in size. Also: potency is read from the fitted curve at half-maximal effect. Summed up:
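P450-Glo proluciferin substrate with CYP2C9 enzyme; 10 min RT preincubation, then NADPH regeneration 1 h at 37C; luciferin detection reagent 20 min RT, luminescence in relative luminescence units.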

In assay [13] the target is Cytochrome P450 1A2 (Homo sapiens) (UniProt P05177). In words: Cytochrome P450 Family 1 Subfamily A Member 2 (CYP1A2) small molecule antagonists: luciferase reporter qHTS assay (AID 1671199). Also: nearly all actives have a fitted effect of over 50% in size. Also: potency is read from the fitted curve at half-maximal effect. Summed up: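 Compounds were incubated with CYP1A2 and a luminogenic proluciferin substrate for 10 min at room temperature before the reaction was started with NADPH regeneration solution. After 1 h, detection reagent was added and light output, proportional to CYP activity, was recorded.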

Assay [14] has as its target Voltage-gated inwardly rectifying potassium channel KCNH2 (Homo sapiens) (UniProt Q12809). In words: Human Ether-a-go-go-Related Gene (hERG) channel small molecule antagonists: fluorescence cell-based qHTS assay (AID 1671200). Summed up: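 Thallium served as the potassium surrogate; its influx into dye-loaded U2OS cells carrying the channel was measured by fluorescence over 2 min.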
For orientation: hERG is a cardiac potassium channel; its block is linked to QT prolongation.

For assay [15], the target named is Cytochrome P450 3A4 (Homo sapiens) (UniProt P08684). In words: Cytochrome P450 Family 3 Subfamily A Member 4 (CYP3A4) small molecule antagonists: luciferase reporter qHTS assay (AID 1671201). Also: nearly all actives have a fitted effect of over 50% in size. Also: potency is read from the fitted curve at half-maximal effect. Summed up: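 Relative luminescence units after 20 min with luciferin detection reagent served as read-out. Beforehand, CYP3A4 turned over a proluciferin substrate for 1 h at room temperature with NADPH regeneration, following 10 min compound preincubation.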

Assay [16] concerns the target Nuclear receptor subfamily 1 group I member 2 (Rattus norvegicus) (UniProt Q9R1A7). In words: Rat pregnane X receptor (rPXR) activation by small molecules, qHTS assay (AID 1346983). Also: nearly all actives have a fitted effect of over 20% in size. The settings on record: rPXR luciferase reporter cells, One-Glo luminescence, 24 h; max activation: stronger effect = higher value. Summed up:
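Cell-based rPXR activation assay: rPXR cells, 2,000 per well, rested 5hr at 37 C, then exposed to compounds in DMSO for 24 hr at 37 C. Luciferase activity read by One-Glo luminescence after 30 min at room temperature.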

For assay [17], the target named is Nuclear receptor subfamily 1 group I member 2 (Homo sapiens) (UniProt O75469). In words: CYP3A4 induction through human pregnane X receptor (PXR) by small molecules, qHTS assay (AID 1346984). Also: nearly all actives have a fitted effect of over 40% in size. Summed up: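 Quantitative HTS in DPX-2 cells, i.e. HepG2 transfected with PXR response element and CYP3A4-promoter luciferase. Compounds in DMSO incubated 24hr at 37C; then P450-Glo CYP3A4 substrate, 3uM final, 3hr; One-Glo luminescence.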
% is scaled to controls: 0 for no effect and ±100 for the full control effect.

Cytochrome P450 1A2 (Homo sapiens), sequence (P05177 whole entry, looked up): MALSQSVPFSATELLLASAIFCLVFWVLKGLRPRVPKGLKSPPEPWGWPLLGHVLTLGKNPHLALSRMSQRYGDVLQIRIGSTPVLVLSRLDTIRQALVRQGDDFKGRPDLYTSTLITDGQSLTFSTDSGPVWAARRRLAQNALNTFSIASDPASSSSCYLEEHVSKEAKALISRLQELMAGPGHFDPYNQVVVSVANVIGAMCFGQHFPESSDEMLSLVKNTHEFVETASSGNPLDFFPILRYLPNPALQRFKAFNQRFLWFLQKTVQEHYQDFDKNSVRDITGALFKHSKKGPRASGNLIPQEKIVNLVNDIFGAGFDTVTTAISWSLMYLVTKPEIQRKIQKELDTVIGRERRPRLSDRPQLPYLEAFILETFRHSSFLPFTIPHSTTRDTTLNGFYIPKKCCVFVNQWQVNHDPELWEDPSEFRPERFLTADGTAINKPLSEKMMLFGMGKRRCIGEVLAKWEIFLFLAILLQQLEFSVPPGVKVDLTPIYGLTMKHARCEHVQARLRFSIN
Cytochrome P450 2C19 (Homo sapiens), sequence (P33261 whole entry, looked up): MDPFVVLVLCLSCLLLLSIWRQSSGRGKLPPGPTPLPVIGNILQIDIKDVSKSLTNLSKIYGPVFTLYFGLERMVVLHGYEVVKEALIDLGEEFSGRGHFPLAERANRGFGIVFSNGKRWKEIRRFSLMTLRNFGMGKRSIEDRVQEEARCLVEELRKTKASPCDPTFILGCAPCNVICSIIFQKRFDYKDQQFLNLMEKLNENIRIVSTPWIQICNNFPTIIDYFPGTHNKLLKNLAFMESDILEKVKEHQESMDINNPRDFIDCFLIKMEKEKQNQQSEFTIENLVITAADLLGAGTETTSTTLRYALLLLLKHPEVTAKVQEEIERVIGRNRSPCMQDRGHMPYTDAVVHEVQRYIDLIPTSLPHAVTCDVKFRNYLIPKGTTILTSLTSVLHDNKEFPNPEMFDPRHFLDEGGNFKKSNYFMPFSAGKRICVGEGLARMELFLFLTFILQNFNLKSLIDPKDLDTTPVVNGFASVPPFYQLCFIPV
Cytochrome P450 2D6 (Homo sapiens), sequence (P10635 whole entry, looked up): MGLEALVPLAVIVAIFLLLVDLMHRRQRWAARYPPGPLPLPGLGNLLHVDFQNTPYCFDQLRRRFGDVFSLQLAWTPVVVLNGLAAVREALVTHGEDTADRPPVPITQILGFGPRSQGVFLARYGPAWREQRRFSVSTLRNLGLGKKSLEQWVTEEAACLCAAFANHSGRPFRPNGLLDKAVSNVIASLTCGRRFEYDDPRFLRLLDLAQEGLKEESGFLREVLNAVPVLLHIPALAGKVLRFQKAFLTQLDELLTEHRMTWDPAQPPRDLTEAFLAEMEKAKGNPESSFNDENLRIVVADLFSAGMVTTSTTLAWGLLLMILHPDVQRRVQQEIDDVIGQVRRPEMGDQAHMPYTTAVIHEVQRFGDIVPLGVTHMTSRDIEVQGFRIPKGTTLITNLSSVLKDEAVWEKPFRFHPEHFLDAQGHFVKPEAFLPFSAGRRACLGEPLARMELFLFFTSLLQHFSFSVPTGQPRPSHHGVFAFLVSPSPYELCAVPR
Voltage-gated inwardly rectifying potassium channel KCNH2 (Homo sapiens), sequence (Q12809 whole entry, looked up): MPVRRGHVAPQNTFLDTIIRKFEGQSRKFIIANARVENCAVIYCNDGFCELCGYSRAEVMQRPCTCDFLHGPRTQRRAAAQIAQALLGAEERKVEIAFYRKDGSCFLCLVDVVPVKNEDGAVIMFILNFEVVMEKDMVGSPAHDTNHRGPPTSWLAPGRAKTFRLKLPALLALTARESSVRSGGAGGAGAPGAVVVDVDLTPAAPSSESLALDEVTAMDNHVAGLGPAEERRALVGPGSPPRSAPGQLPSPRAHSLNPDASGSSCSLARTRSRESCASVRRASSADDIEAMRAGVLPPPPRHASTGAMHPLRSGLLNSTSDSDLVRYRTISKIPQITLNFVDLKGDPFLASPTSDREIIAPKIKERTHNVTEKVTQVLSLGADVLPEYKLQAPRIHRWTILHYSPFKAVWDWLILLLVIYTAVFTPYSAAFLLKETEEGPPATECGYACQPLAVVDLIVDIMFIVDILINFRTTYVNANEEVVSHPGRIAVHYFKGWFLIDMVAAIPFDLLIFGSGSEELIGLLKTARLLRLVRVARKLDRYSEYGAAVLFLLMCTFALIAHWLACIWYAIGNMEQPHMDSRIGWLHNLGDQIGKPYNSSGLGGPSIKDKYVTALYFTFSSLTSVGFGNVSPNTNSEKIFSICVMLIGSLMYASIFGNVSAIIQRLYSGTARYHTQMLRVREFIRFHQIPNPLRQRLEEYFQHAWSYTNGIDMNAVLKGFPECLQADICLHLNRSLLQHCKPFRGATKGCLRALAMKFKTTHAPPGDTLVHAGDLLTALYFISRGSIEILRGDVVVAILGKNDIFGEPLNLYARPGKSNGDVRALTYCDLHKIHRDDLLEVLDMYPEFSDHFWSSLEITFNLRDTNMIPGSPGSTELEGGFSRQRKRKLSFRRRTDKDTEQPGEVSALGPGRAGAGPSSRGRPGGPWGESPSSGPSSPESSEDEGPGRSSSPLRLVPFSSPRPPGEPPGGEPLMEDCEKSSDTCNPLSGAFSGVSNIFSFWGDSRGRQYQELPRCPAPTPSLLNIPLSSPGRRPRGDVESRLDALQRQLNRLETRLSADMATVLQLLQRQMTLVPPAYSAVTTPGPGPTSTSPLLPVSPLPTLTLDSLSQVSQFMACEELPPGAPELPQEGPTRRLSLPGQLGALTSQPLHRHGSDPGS
Cytochrome P450 3A4 (Homo sapiens), sequence (P08684 whole entry, looked up): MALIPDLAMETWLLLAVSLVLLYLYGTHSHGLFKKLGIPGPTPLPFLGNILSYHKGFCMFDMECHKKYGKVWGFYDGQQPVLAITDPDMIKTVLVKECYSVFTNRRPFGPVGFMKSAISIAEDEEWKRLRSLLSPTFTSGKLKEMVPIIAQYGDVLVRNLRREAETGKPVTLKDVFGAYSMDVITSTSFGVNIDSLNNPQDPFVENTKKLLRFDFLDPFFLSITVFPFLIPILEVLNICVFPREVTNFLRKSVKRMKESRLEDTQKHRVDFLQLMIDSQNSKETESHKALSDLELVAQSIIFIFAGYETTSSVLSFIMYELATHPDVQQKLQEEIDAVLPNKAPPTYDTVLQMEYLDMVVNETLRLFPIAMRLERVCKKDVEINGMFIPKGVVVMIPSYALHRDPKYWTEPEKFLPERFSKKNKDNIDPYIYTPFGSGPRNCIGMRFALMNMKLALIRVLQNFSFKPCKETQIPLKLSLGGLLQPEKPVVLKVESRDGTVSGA
Acetylcholinesterase (Homo sapiens), sequence (P22303 whole entry, looked up): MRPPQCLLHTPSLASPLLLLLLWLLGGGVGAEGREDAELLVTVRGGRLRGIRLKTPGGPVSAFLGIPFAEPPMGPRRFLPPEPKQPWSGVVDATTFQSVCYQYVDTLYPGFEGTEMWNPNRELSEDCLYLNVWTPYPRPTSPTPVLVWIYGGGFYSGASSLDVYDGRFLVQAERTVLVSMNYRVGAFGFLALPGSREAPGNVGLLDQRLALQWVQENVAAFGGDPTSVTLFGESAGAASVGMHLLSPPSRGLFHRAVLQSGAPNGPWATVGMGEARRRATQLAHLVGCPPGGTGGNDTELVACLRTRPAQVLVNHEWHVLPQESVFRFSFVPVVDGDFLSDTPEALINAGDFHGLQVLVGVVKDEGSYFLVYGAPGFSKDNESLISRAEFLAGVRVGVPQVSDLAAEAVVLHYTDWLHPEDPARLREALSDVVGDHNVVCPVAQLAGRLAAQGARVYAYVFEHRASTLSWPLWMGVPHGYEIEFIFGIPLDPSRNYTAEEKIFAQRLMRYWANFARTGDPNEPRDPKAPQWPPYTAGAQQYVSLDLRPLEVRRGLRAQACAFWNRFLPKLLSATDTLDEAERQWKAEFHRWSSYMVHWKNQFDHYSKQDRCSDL
Cytochrome P450 2C9 (Homo sapiens), sequence (P11712 whole entry, looked up): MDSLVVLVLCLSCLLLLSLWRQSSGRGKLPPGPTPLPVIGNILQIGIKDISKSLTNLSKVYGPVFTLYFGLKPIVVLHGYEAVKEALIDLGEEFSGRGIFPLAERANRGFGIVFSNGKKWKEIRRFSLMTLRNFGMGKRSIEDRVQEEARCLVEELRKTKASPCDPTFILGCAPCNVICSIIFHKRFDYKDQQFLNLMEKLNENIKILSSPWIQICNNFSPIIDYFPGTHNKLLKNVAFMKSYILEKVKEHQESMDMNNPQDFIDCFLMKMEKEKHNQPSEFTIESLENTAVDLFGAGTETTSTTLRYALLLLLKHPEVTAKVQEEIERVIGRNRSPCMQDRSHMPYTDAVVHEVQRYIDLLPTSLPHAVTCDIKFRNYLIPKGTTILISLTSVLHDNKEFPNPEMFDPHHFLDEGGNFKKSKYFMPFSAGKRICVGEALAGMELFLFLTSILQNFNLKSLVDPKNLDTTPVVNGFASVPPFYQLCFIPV
Nuclear receptor subfamily 1 group I member 2 (Homo sapiens), sequence (O75469 whole entry, looked up): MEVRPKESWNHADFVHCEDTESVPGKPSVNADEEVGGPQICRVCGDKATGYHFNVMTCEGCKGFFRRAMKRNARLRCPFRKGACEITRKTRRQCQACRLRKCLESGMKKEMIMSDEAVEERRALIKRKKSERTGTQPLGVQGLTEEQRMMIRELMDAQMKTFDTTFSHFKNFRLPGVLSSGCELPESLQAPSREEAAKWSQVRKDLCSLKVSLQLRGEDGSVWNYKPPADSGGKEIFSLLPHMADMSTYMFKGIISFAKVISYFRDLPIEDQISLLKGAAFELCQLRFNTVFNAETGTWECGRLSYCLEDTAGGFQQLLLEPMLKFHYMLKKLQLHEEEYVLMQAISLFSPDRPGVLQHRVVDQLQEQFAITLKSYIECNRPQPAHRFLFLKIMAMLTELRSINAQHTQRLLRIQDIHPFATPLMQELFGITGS

Turning to `CC(Cc1ccccc1)N(C)Cc1ccco1` (stereo unspecified), the Potency entry in assay [1], in assay [2], in assay [3], in assay [4], in assay [5] and in [6] was “inactive” in each case. The Potency entry in assay [7], in assay [8], in [9], in assay [12], in assay [13] and in assay [14] was “inactive” each time. The Potency result in [15] is “inactive”. The Potency in assay [10] is 0.776 µM (active); in assay [11], 7.76 µM (active).
Take `COCCC#N`: the Potency entry in assay [1], in assay [2], in assay [3], in assay [4], in [5] and in assay [6] was “inactive” each time. Also, the Potency entry in assay [7], in assay [8], in assay [9], in [10], in [11] and in [12] was “inactive” throughout. The Potency result in [13], in assay [14] and in assay [15] was “inactive” each time.
As for `N#CCCl`, the Potency entry in [1], in assay [2], in assay [3], in [4], in [5] and in assay [6] was “inactive” in each case. The Potency entry in assay [7], in assay [8] and in assay [9] was “inactive” in each case. Further, the Potency in [10] is 29.5 µM (active); in [11] it was 37.1 µM (active); in assay [13] it was 33.1 µM (active); in [15] it was 66 µM (active).
On to `CNC(C)(C)Cc1ccccc1`, for which the Potency entry in [1], in assay [2], in assay [3], in [4], in assay [5] and in assay [17] was “inactive” throughout. Also, the Potency entry in assay [6], in assay [7], in assay [8], in assay [9], in [11] and in assay [12] was “inactive” each time. Further, the Potency entry in assay [13], in [14] and in assay [15] was “inactive” each time. In addition, in [16], the max activation is -0.549%. Moreover, the Potency in assay [10] was 9.77 µM (active).
Consider `CC(Cc1ccc(OCC(=O)O)cc1)NCC(O)c1csc(C(F)(F)F)n1` (stereo unspecified), for which the Potency result in assay [1], in [2], in assay [3], in assay [4], in assay [5] and in [6] was “inactive” in each case. Further, the Potency result in [7], in assay [8], in assay [9], in assay [11], in [12] and in assay [14] was “inactive” each time. For the same compound, the Potency result in [15] is “inactive”. Further, the Potency in assay [13] was 35.6 µM (active).
`N#CSCc1ccccc1`: the Potency entry in [1], in [2], in [3], in [4], in assay [6] and in assay [7] was “inactive” throughout. In addition, the Potency entry in assay [9] and in assay [14] was “inactive” throughout. Also, the Potency was 43.5 µM (active) in assay [5], 45 µM (active) in assay [10] and 80 µM (active) in assay [13].
Regarding `ClC(Cl)C(Cl)(Cl)Cl`, the Potency entry in [1], in assay [2], in assay [3], in [4], in assay [5] and in [6] was “inactive” in each case. For the same compound, the Potency result in assay [7], in assay [8], in [9], in assay [12], in assay [14] and in [15] was “inactive” in each case. The Potency in assay [13] was 31.1 µM (active).
In the case of `C=CCOC(=O)c1ccccc1N`, the Potency result in assay [1], in [2], in [3], in [4], in [5] and in assay [6] was “inactive” in each case. For the same compound, the Potency entry in [8], in assay [9] and in assay [14] was “inactive” throughout. Further, the Potency in assay [10] was 63.7 µM (active); in [12] it was 35.8 µM (active); in assay [13] it was 7.15 µM (active); in assay [15], 40.2 µM (active).
